{"source": "PubChem BioAssay AID463218", "about": "(Sanford-Burnham Center for Chemical Genomics, 2010)", "note": "The whole screen tested about 4,400 compounds, of which about 3,700 (84%) were called active.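 The calls were made as follows: active = inhibition above about 39% in either of two replicate wells at 20 µM (limit read from the data); inactive = the rest.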 So high a share suggests a set chosen from earlier hits. A selection follows.", "data": [{"assay": "growth inhibition of tim23-1 ts yeast, retest – luminescence, single concentration, confirmation (AID 463218);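 also: temperature-sensitive tim23-1 mutant grown at 25 °C; 0% = DMSO wells with yeast and 100% = medium wells without yeast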", "conditions": "S. cerevisiae tim23-1 growth, BacTiter-Glo luminescence, 24 h; at 20 µM; active compounds read high", "values": [{"molecule": "Cc1ccc(-c2nc3ccccc3c(=O)n2-c2ccc(Br)cn2)cc1", "inhibition": "53.6% (active)"}, {"molecule": "Cc1cc2ccccn2c1C(C[N+](=O)[O-])c1c(F)cccc1Cl", "note": "(stereo not drawn)", "inhibition": "58.5% (active)"}, {"molecule": "COc1cccc(N2C(=O)NC(=O)/C(=C\\c3ccc([N+](=O)[O-])s3)C2=O)c1", "inhibition": "78.3% (active)"}]}]}
